# Measured values taken from PubChem BioAssay AID743100 (Vanderbilt Specialized Chemistry Center, 2013).
# Unmarked numbers belong to inactive results. Active and inactive are the calls of the source.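 How the source made its calls: active means calcium response above 60% of the acetylcholine maximum at human M5, as a positive modulator; inactive means the rest.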
# Biological target: Muscarinic acetylcholine receptor M5 (Homo sapiens) (UniProt P08912)
# Assay: potentiators of ACh response at human M5 – cell-based, single concentration, CHO-K1 hM5, calcium flux (AID 743100)
# Settings: CHO-K1 hM5, Fluo-4 calcium flux, ACh EC20, active compounds read high; at 10 µM unless noted
# Chain of Muscarinic acetylcholine receptor M5 (Homo sapiens) (P08912 whole entry, looked up): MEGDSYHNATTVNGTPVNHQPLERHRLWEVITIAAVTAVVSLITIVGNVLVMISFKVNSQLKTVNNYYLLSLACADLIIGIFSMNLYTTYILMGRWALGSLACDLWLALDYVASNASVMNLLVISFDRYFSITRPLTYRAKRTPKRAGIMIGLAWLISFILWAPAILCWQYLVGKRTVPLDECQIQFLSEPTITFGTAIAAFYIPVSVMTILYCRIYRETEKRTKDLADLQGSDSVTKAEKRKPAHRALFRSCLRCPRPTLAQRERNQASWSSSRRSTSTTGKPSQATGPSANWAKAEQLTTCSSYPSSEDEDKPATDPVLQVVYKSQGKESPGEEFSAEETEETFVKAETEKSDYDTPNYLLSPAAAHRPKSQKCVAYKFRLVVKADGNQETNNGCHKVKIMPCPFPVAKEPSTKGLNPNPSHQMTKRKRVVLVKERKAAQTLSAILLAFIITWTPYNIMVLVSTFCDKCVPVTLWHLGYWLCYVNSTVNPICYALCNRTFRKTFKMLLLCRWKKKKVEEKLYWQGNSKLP
row,SMILES,% ACh max response
1,CCN(Cc1ccccc1)C(=O)C1CCN(S(=O)(=O)c2ccccc2C(F)(F)F)CC1,21.7% [at 30 µM]
2,CCN(Cc1ccccc1)C(=O)C1CCN(S(=O)(=O)c2cc(C)ccc2C)CC1,24.5% [at 30 µM]
3,CCN(Cc1ccccc1)C(=O)C1CCN(S(=O)(=O)CC(C)C)CC1,21.3% [at 30 µM]
4,CCN(Cc1cccc(F)c1)C(=O)C1CCN(S(=O)(=O)c2ccc3cn[nH]c3c2)CC1,84.8% (active)
5,COc1cccc(S(=O)(=O)N2CCC(CN(Cc3ccccc3)C(C)=O)CC2)c1,12.7%
6,CCN(Cc1ccccc1)C(=O)C1CCN(S(=O)(=O)c2ccccc2F)CC1,38.4% [at 30 µM]
7,CCN(Cc1ccccc1)C(=O)C1CCN(C(=O)c2ccc(OC)cc2)CC1,25.5% [at 30 µM]
8,CCOC(=O)C1(Cc2ccccc2)CCN(S(=O)(=O)c2ccc3occc3c2)CC1,18.7%
9,CCN(Cc1ccc(SC)cc1)C(=O)C1CCN(S(=O)(=O)c2ccc3cn[nH]c3c2)CC1,14%
10,CCN(Cc1ccccc1)C(=O)C1CCN(S(=O)(=O)c2ccc(N3CCOCC3)nc2)CC1,70% [at 30 µM] (active)
11,CCN(Cc1ccccc1)C(=O)C1CCN(S(=O)(=O)c2c(C)noc2C)CC1,25.9% [at 30 µM]
12,CCN(Cc1ccccc1)C(=O)C1CCN(S(=O)(=O)c2ccc(OC)cc2)CC1,78.4% [at 30 µM] (active)
13,CCN([C@H](C)c1ccccc1)S(=O)(=O)C1CCN(S(=O)(=O)c2ccc3occc3c2)CC1,14.6%
